Source: PubChem (National Center for Advancing Translational Sciences (NCATS))
Tau FP inhib – blocks human tau fibril formation measured by polarization | P10636 | K18 P301L tau heparin fibrillization, Alexa594 FP, 6 h | Potency, µM (titrated, usually from 57.7 µM), most hits filed as inhibitors | hit rate 0.39% among 280,000 | AID 1468; further: nearly all actives have a fitted effect of over 55% in size
Target sequence (P10636 561-689 P618L limits assumed): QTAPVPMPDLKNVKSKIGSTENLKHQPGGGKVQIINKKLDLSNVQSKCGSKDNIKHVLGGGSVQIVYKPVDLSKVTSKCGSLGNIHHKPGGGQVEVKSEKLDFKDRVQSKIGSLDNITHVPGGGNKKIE
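Heparin (20 uM) drove fibril formation of recombinant tau K18 P301L, 15 uM unlabeled with 0.24 uM Alexa 594 label, for 6 hr at 37 C in 100 mM sodium acetate pH 7. Fluorescence polarization (555/632 nm) read 1 hr after 30 uM ThT.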
USP1 inh – inhibitors of human USP1/UAF1 deubiquitinase. O94782. recombinant USP1/UAF1, Ub-Rhodamine cleavage fluorescence. Potency, µM (doses to about 57.1 µM), hits mostly inhibitors. hit rate 0.23% among 390,000; further: nearly all actives have a fitted effect of over 60% in size
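USP1/UAF1 complex at 1 nM was preincubated with compound for 15 min at room temperature, then Ub-Rho substrate (150nM final) was added. Fluorescence (480/540 nm) was read kinetically, 6 reads every 60 seconds.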
Tau fluor counter – counter-screen for tau fibril formation inhibitors. hit rate 0.93% among 280,000. tau K18 P301L Alexa594 fluorescence, heparin fibrillization. Potency, µM (titrated, usually from 57.7 µM); further: nearly all actives have a fitted effect of over 55% in size
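Human K18 P301L tau (15 uM unlabeled plus 0.24 uM Alexa 594-labeled, final) in 100 mM sodium acetate pH 7 was mixed with compound and 20 uM heparin and incubated 6 hr at 37 C.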
Tau ThT inhib – tau fibrillization inhibition (ThT binding) | P10636 | recombinant tau K18 P301L, heparin-induced fibrillization, ThT fluorescence | Potency, µM (highest dose often 57.4 µM), usual class: inhibitors | hit rate 2.1% among 270,000 | AID 1460; further: nearly all actives have a fitted effect of over 55% in size
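Fibril formation assay: tau K18 P301L at 15 uM with trace Alexa 594 label, heparin inducer 20 uM, pH 7 sodium acetate buffer, 37 C for 6 hr; endpoint ThT signal.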
FBPA coupling cs – counter-screen for Giardia aldolase inhibitors: coupling enzyme system; AID 2472; activity change, negative = inhibition, % at 58.2 µM, hits read low; coupling enzyme system counterscreen, AmpLite Red fluorescence; hit rate 0.67% among 290,000; in the data active means activity change below about -30%
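Activity here indicates interference with the coupling reaction, not aldolase inhibition. Compounds at 57.5 uM final met coupling enzymes for 10 min at RT; substrate and AmpLite Red detection followed, with a 525/598 nm fluorescence read after 20 min.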
Each line names hits and unclear results; the compound was inactive in the other large screens; ! = a repeat was not active; [ ] = dose if it differs, or a comment. Shown are actives, neighbours in structure and some others; about 2.3% of the full set was active somewhere. Unless noted, the call rests on the fitted dose curve; in most records, active means well fitted curve in the direction sought with a large enough effect; inconclusive means small, poorly fitted or top-dose-only effect, or another doubt; inactive means no such curve, though single readings can be large; an effect the other way counts as inactive or inconclusive.

CCCN(CCC)S(=O)(=O)c1ccc(N2CCCCS2(=O)=O)cc1	none (no result: FBPA coupling cs)
NS(=O)(=O)c1ccc2c(c1)C1C=CCC1C(C1CC=CCC1)N2 (configuration not stated)	Tau FP inhib inconclusive, Tau fluor counter 28µM[quencher], Tau ThT inhib 35µM
COc1cccc(C(=O)COc2cccc(NC(=O)c3cccc([N+](=O)[O-])c3)c2)c1	Tau fluor counter 14.1µM[quencher], Tau ThT inhib inconclusive
CCc1ccc2[nH]c(=O)c(C(c3nnnn3Cc3ccco3)N3CCC(C)CC3)cc2c1 (configuration not stated)	USP1 inh inconclusive
COC(=O)CCCC1=CC2=CC(=O)C(C)(OC(=O)c3cccs3)C(=O)C2=CN1Cc1ccccc1 (configuration not stated)	Tau FP inhib inconclusive, USP1 inh inconclusive, Tau ThT inhib 12.6µM!
COc1ccc(-c2noc(CSc3nnc(C)n3-c3cccc(C)c3)n2)cc1	none (no result: FBPA coupling cs)
Cc1cc(NC(=O)Nc2cccc([N+](=O)[O-])c2)no1	none
COC(=O)C/C=C\[C@@H](C)[C@@H](/C=N\OC[C@@H](O)COCc1ccco1)NS(=O)(=O)c1ccc(C)cc1	none (no result: USP1 inh)
CCCCN(C)CCCNC(=O)Cn1ncc2c3ccccc3n(Cc3cc(C)ccc3C)c2c1=O	none (no result: FBPA coupling cs)
COc1cc(/C=N\Nc2ccc([N+](=O)[O-])cc2)ccc1OCC(=O)Nc1ccc(C)c(C)c1	Tau fluor counter 7.1µM[quencher], Tau ThT inhib 1.6µM
COC(=O)C1=C(C(=O)OC)SC2(S1)C(C(=O)OC)=C(C(=O)OC)SC1=C2c2cc(C)cc(C)c2NC1(C)C	Tau FP inhib inconclusive, Tau fluor counter inconclusive, Tau ThT inhib 14.1µM
Cc1ccc2[nH]c(=O)c(C(c3nnnn3Cc3ccccc3)N3CCc4ccccc43)cc2c1 (configuration not stated)	Tau FP inhib inconclusive, USP1 inh inconclusive, Tau fluor counter inconclusive, Tau ThT inhib 20µM, FBPA coupling cs -33
CCCN(C(=O)c1cn(C)c(=O)c2cc(OC)c(OC)cc12)c1ccc(CC)cc1	none (no result: FBPA coupling cs)
CC(CCc1ccccc1)NC(=O)Cn1c(=O)nc(-c2ccccc2F)c2cc(Cl)ccc21 (configuration not stated)	Tau ThT inhib inconclusive (no result: FBPA coupling cs)
O=C(/C=C/C(=O)Oc1ccccc1C(=O)O)Oc1ccccc1C(=O)O	Tau FP inhib 25µM, Tau ThT inhib 25µM (no result: USP1 inh)
Cc1ccc(-c2cc3ncc(C(=O)c4cc([N+](=O)[O-])ccc4O)cn3n2)cc1	Tau ThT inhib 10µM (no result: FBPA coupling cs)
O=[N+]([O-])c1ccccc1/C=C/C=N/N1CCCCC1	Tau ThT inhib inconclusive
O=[N+]([O-])c1cccc(-c2ccc(C(=S)N3CCOCC3)o2)c1	none
CC(=O)Nc1ccc(NC(=O)Nc2sc3nc4n(c(=O)c3c2C)CCC(C)CC4)cc1 (configuration not stated)	Tau fluor counter inconclusive, Tau ThT inhib inconclusive (no result: FBPA coupling cs)
Cc1ccc(N=c2c([N+](=O)[O-])nn(-c3ccc(Cl)cc3)n2O)cc1C	Tau fluor counter inconclusive, Tau ThT inhib 13µM
CCC(C)Sc1c(C(C)C)cnc2c1c(=O)n(C)c(=O)n2C (configuration not stated)	none (no result: FBPA coupling cs)
CCc1ccc2occ(CC(=O)Nc3ccc(OC)c(Cl)c3)c2c1	Tau FP inhib inconclusive, Tau fluor counter 25µM[quencher], Tau ThT inhib inconclusive (no result: FBPA coupling cs)
O=C(CSc1ncc(-c2ccccc2)[nH]1)Nc1ccc(Cl)cc1	Tau fluor counter 14µM[quencher] (no result: FBPA coupling cs)
Fc1ccc2nc(Nc3nc4cc5c(cc4s3)OCO5)sc2c1	Tau FP inhib inconclusive, Tau fluor counter 3.55µM[quencher], Tau ThT inhib inconclusive
CCNc1ncc2nc(-c3ccc(F)cc3)c(=O)n(C[C@H]3CCCO3)c2n1	none (no result: Tau FP inhib, USP1 inh, Tau fluor counter, Tau ThT inhib)
CCC1=NN2C(=N)/C(=C/c3cc(C)n(Cc4ccccc4)c3C)C(=O)N=C2S1	Tau ThT inhib inconclusive
C(=C\c1ccco1)/c1ccc2ccccc2n1	Tau FP inhib inconclusive, Tau ThT inhib 32µM
CC(/C=N/N1CCN(c2ccccc2)CC1)=C\c1ccco1	Tau ThT inhib inconclusive
Cc1nn(-c2ccccc2)c(C)c1/C=N/Nc1nc2ccccc2[nH]1	none
CCc1nnc(NC(=O)c2ccc(OC)cc2OC)s1	none
CCc1nnc(N/N=C/c2ccc(N3CCC(C)CC3)c([N+](=O)[O-])c2)n1N	USP1 inh inconclusive, Tau fluor counter inconclusive, Tau ThT inhib 13µM
Cn1nnnc1SCCCNCc1ccc(-c2ccc(Br)cc2)o1	none (no result: FBPA coupling cs)
CCc1cccc(NC(=O)c2cn3c4c(ccc(Cl)c4c2=O)OC(C)C3)c1 (configuration not stated)	none (no result: FBPA coupling cs)
CNC(=S)N(CCc1c(C)[nH]c2ccc(Cl)cc12)Cc1cccs1	Tau FP inhib inconclusive, Tau fluor counter 15.8µM[quencher] (no result: USP1 inh)
COC(=O)CCCC1=CC2=CC(=O)C(C)(OC(=O)c3cccs3)C(=O)C2=CN1C(CO)CO (configuration not stated)	none (no result: USP1 inh)
CC(C)c1cc2c(c(O)c1O)[C@@]13CCCC(C)(C)C1CC2OC3=O (some centres not stated)	FBPA coupling cs -30 (no result: Tau FP inhib, Tau fluor counter, Tau ThT inhib)
COC(=O)CCCC1=CC2=CC(=O)C(C)(OC(=O)c3cccs3)C(=O)C2=CN1CCCOC(C)C (configuration not stated)	USP1 inh inconclusive, Tau ThT inhib inconclusive, FBPA coupling cs -30.9
Cc1c(Cl)cccc1N=Cc1ccc([N+](=O)[O-])s1	USP1 inh 31.6µM, Tau ThT inhib inconclusive
CCN(CCN(C)C)C(=O)Cn1ncc2c([nH]c3ccc(C)cc32)c1=O	none (no result: FBPA coupling cs)
O=[N+]([O-])c1ccccc1/C=N\N1CCN(c2ccccc2)CC1	Tau fluor counter inconclusive, Tau ThT inhib 11.2µM
COc1ccc(Nc2nc3ccccc3nc2NS(=O)(=O)c2cccs2)cc1	Tau fluor counter inconclusive, Tau ThT inhib 14.1µM
Nc1ccccc1Nc1cc(-c2ccccc2)[nH]n1	Tau fluor counter inconclusive, Tau ThT inhib 14.1µM
O=C(/C(=C/c1ccc(Cl)cc1)c1nc2ccccc2[nH]1)c1ccccc1	Tau FP inhib inconclusive, Tau ThT inhib 40µM
C=CCOC(=O)N[C@H](/C(C(=O)OC)=C(\C)NCc1ccccc1)c1ccc2c(c1)OCO2	none (no result: USP1 inh)
Cc1cccc(NC(=O)c2sc3nc(N4CCOCC4)c4c(c3c2N)CC(C)(C)OC4)c1	USP1 inh inconclusive (no result: FBPA coupling cs)
CCN=c1scc(-c2ccco2)n1/N=C/c1ccc(O)cc1	Tau fluor counter 14µM[quencher], Tau ThT inhib 7.1µM
CC(=O)N1CCN(c2ccc(NCc3ccc4c(c3)OCO4)cc2)CC1	Tau FP inhib inconclusive, Tau fluor counter inconclusive, Tau ThT inhib 16µM, FBPA coupling cs -33
Cc1ccc(OCC(=O)c2ccc(Cl)s2)c([N+](=O)[O-])n1	Tau FP inhib inconclusive, Tau fluor counter inconclusive, Tau ThT inhib 14µM
NC(=O)CSc1ncc(-c2ccc([N+](=O)[O-])cc2)[nH]1	Tau ThT inhib inconclusive
Cc1ccc(NS(=O)(=O)c2cccc3nsnc23)cc1	Tau ThT inhib inconclusive, FBPA coupling cs -38
O=C(N/N=C/c1ccc([N+](=O)[O-])o1)c1ccc2c(c1)OCO2	none (no result: Tau FP inhib, Tau fluor counter, Tau ThT inhib)
